High-throughput results: PubChem, The Scripps Research Institute Molecular Screening Center
A selection: hits, their analogues and other compounds. The true share with any hit is near 2.3%.
M1 PAM parental: M1 PAM counterscreen hit in parental CHO-K1 cells. ATP EC20, Fluo-8 calcium fluorescence; 0% at ATP EC20, 100% at ATP max. activation, % at 3 µM. actives 0.02% (n = 360,000);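 active = activation above the run cutoff, the mean activation of all test compounds plus 3 SD, cut at about 40% in these data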;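 note: peak over basal fluorescence ratio in a 140 s read after ATP addition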
M1 antag: human CHRM1 antagonism. P11229. CHO-K1 hM1, Fluo-8 calcium fluorescence, ACh EC80 antagonist. inhibition, % at 3 µM. actives 1.3% (n = 360,000). AID 588852;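 active = percent inhibition above its own plate's cutoff, namely the mean of that plate's compound wells plus 3 SD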;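 note: peak over basal fluorescence ratio during 140 s after agonist addition; 0% = ACh EC80 plus DMSO and 100% = DMSO alone without agonist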
Target sequence (P11229 whole entry, looked up): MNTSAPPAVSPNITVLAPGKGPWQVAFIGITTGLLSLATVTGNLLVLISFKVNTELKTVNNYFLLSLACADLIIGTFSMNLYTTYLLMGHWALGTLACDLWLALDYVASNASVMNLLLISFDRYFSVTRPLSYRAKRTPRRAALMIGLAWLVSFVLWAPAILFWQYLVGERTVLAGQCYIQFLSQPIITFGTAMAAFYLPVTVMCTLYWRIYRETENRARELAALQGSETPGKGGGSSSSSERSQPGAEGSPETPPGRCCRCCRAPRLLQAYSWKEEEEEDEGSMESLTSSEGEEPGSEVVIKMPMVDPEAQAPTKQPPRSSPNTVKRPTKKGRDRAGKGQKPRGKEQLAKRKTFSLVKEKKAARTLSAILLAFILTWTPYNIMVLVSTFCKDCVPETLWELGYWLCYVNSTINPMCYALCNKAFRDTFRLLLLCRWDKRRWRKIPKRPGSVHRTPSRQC
M1 ag parental: nonselective activator or artifact in parental CHO-K1 cells. activation, % at 3 µM. actives 0.48% (n = 360,000). Fluo-8 calcium fluorescence; scaled to maximal ATP response, vehicle zero; in the data active = activation above about 15%;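 note: untransfected CHO-K1 host cells lacking M1 receptor as counterscreen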
CHO-K1 Ca antag: counter-screen for M1 antagonists: effect in parental CHO-K1 cells; inhibition, % at 3 µM; actives 0.6% (n = 360,000); ATP-induced calcium, Fluo-8 fluorescence;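 active = inhibition above a per-plate cutoff, the plate's mean sample inhibition plus 3 SD, cut at about 24% in these data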;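 note: 0% = DMSO plus EC80 ATP and 100% = DMSO alone without ATP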
CHRM1 PAM: potentiates human M1 receptor response to acetylcholine; P11229; CHO-K1 hM1, Fluo-8 calcium fluorescence, ACh EC20; 0% = ACh EC20, 100% = maximal ACh; activation, % at 3 µM; actives 0.088% (n = 360,000); in the data active = activation above about 19%, passing the limit was not always enough
M1 ag: activates human CHRM1 receptor; P11229; CHO-K1 hM1, Fluo-8 calcium fluorescence, agonist mode; 0% DMSO, 100% acetylcholine EC100; activation, % at 3 µM; actives 0.33% (n = 360,000); AID 588814;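 active = activation above the run's mean compound activation plus 3 SD, cut at about 16% in these data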;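 note: peak over basal fluorescence ratio within a 140 s kinetic read after compound addition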
Starred values were filed as active, the others as inactive; x = no result shown.

SMILES	M1 PAM parental	M1 antag	M1 ag parental	CHO-K1 Ca antag	CHRM1 PAM	M1 ag
Cc1cccc(C(=O)NC(=S)NNC(=O)Cc2ccccc2)c1	-14	2	1	16	-6	15
COc1ccccc1N1CCN(C(=O)C2CCCN(S(=O)(=O)c3ccc4c(c3)oc(=O)n4C)C2)CC1 (centres undefined)	-5	26	21*	14	-24	-3
Cn1ncc(Oc2ccc([N+](=O)[O-])cc2)c(Cl)c1=O	3	-2	15*	7	6	-3
CCOc1ccc(CN(C)CC(=O)Nc2ccc(N3CCOCC3)cc2)cc1OC	17	-1	16*	1	8	-8
Cc1onc(-c2ccccc2)c1C(=O)N1CCN(C/C=C/c2ccccc2)CC1	16	0	2	-1	-4	-8
CC1(O)c2ccccc2C(=O)N1CCc1ccccc1F (centres undefined)	20	-9	0	-12	2	-5
Cc1ccc(OCc2cc(C(=O)NC3CCc4ccccc43)no2)cn1 (centres undefined)	-27	15	9	8	-12	5
CS(=O)(=O)N1CCC(C(=O)c2cccc(Cl)c2)CC1	-11	1	0	0	-1	-4
CCOC(=O)c1[nH]c(C)c(/C(O)=C2\C(=O)C(=O)N(CCCN3CCOCC3)C2c2cccnc2)c1C (centres undefined)	11	0	19*	0	8	-5
O=C(Nc1cccnc1)c1cc2cc(Br)ccc2o1	16	60*	2	-12	-4	-2
COc1ccc(NCC(=O)N/N=C/C=C\c2ccccc2)cc1	14	-7	0	-4	11	-1
COc1ccccc1N1C(=O)c2cccc3c(N(C)CCO)ccc(c23)C1=O	7	-17	13	-1	8	11
Cc1cccc(C(=O)N2CCN(S(=O)(=O)N3CCCCCC3)CC2)c1	-3	-10	1	-2	10	-2
O=C(CSc1nnc(COc2ccccc2)o1)Nc1ccc(F)cc1	10	-11	9	-4	7	-5
CCN(CC1CCCN(CCc2cccc(F)c2)C1)C(=O)c1cc(C)oc1C (centres undefined)	12	43*	0	-6	-20	-5
Cc1ccc2oc(=O)c3cc(C(=O)NCCCN4CCN(C)CC4)sc3c2c1	10	-4	1	54*	6	-4
CCOc1ccccc1-n1c(SC(C)C(=O)NCC2CCCO2)nc2ccccc2c1=O (centres undefined)	-15	-5	0	-1	2	30*
O=C(c1cccc(NS(=O)(=O)c2ccc(F)c(F)c2)c1)N1CCN(Cc2ccccc2)CC1	-8	1	1	3	3	-3
Cc1ccc(-c2ccc(/C=C3\SC(N4CCOCC4)=NC3=O)o2)cc1	8	1	2	-1	3	-6
O=C(CCC(=O)c1ccc(Cl)cc1)OCn1nnc2ccccc2c1=O	-1	-2	0	-13	3	-7
CCOc1ccc(-c2cc(NC(=O)Cn3ncc4c3-c3ccccc3OC4)on2)cc1OCC	14	-3	1	-9	2	-3
Cc1c(C(=O)OCC(C)(C)CN(C)C)oc2ccccc12	16	53*	1	-10	-20	-4
Cc1ccccc1C1=NC(C(F)(F)F)(C(F)(F)F)c2c(n(C)c(=O)n(C)c2=O)N1	-2	0	1	8	-1	-4
COc1ccc(S(=O)(=O)N(CC(=O)NC2CC2)c2ccc(C)cc2)cc1OC	-2	2	0	10	2	-3
CCOC(=O)c1ccc(N2CCN(c3ccccc3F)CC2)c(NC(=O)Nc2cccc(OC)c2)c1	-5	32*	6	41*	-12	1
SMILES	M1 PAM parental	M1 antag	M1 ag parental	CHO-K1 Ca antag	CHRM1 PAM	M1 ag
CN(CCCCOc1ccc(F)cc1)Cc1ccccc1	15	12	1	-14	-12	-7
Cc1ccc(/C=C/C(=O)Nc2cc(S(N)(=O)=O)ccc2O)cc1	19	-12	1	-10	9	-4
O=C1C(NS(=O)(=O)c2cccs2)=C(N2CCN(Cc3ccccc3)CC2)C(=O)c2ccccc21	-3	31*	7	-3	-14	-2
OCCN(Cc1ccccn1)Cc1ccccn1	18	72*	2	-12	-32	-12
O=C(CCN1CCN(c2ccc([N+](=O)[O-])cc2)CC1)c1ccc(Cl)cc1	-9	38*	10	17	-19	-4
O=C(Nc1cccc(Cl)c1)c1ccccc1NC(=O)C1CCCCC1C(=O)O (centres undefined)	9	-2	0	-8	-1	-3
COc1ccc(NC(=O)C2(N(CC(C)C)C(=O)Cn3nnnc3N)CCCCC2)cc1	-8	11	0	25*	-5	-4
COc1ccc(N2CC(C(=O)Nc3ccc(S(=O)(=O)Nc4nccs4)cc3)CC2=O)c(OC)c1 (centres undefined)	-2	-12	0	-6	15	-2
O=C(O)CCN1C(=O)C(=C2CCCCCC2)SC1=S	18	-7	0	-2	6	-3
CCC(NC(=O)COc1cc2c(c3oc(=O)c(C)c(C)c13)CCC(C)(C)O2)C(=O)O (centres undefined)	-6	-7	-1	-10	1	-7
COC(=O)c1cc2sc(Cl)cc2n1Cc1nc(-c2ccccc2)oc1C	-4	5	0	13	0	1
CC12CCC3(CO)COC(c4ccccc4O1)C2C3 (centres undefined)	10	-9	1	-23	7	-2
COCCNC(=O)C1(C)CCCN(C(=O)c2cc(C)oc2C)C1 (centres undefined)	16	-11	0	-11	6	0
Cc1ccsc1C(C(=O)NC(C)(C)C)N(C(=O)c1csnn1)c1ccccc1 (centres undefined)	21	-13	-1	-11	12	-3
Cc1cccc(OCC(=O)N(Cc2ccccc2)c2c(N)n(Cc3ccccc3)c(=O)[nH]c2=O)c1	4	-16	0	-16	23*	8
Cc1cc(NC(=O)COc2ccc(Cl)cc2Cl)n(-c2ccccc2)n1	-3	0	1	10	-1	-3
O=C(Nc1ccc(Nc2ccccc2)cc1)c1ccc(Cl)c([N+](=O)[O-])c1	-13	32*	6	11	-16	-1
CCCNc1c(NS(=O)(=O)c2ccc(Cl)s2)c(=O)oc2ccccc12	-12	2	0	29*	-1	-2
COc1ccc(CN(C)C(=O)C(Cc2ccccc2)NC(=O)c2ccccc2)cc1F (centres undefined)	-15	42*	7	21	-17	-2
Cc1onc(-c2ccccc2)c1C(=O)NC(=S)NNC(=O)c1ccc(O)cc1O	8	-23	-1	0	7	-7
